Laboratory results: PubChem BioAssay AID652257 (The Scripps Research Institute Molecular Screening Center, 2013)
Among all 370,000 compounds or so, about 4,800 (1.3%) were called active.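 How the source made its calls: active means inhibition above about 21% made by adding two undisclosed values (limit read from the data); inactive means the rest.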 The entries come from a sample that favours actives as a whole.

These compounds were tested against Protein arginine N-methyltransferase 1 (Homo sapiens) (UniProt Q99873) (assay: human PRMT1 activity-probe blockers – biochemical, fluorescence polarization, primary screen (AID 652257)). Details: recombinant PRMT1, activity-based probe fluorescence polarization; at 2.79 µM; hits give high values.
Chain of Protein arginine N-methyltransferase 1 (Homo sapiens) (Q99873 whole entry, looked up): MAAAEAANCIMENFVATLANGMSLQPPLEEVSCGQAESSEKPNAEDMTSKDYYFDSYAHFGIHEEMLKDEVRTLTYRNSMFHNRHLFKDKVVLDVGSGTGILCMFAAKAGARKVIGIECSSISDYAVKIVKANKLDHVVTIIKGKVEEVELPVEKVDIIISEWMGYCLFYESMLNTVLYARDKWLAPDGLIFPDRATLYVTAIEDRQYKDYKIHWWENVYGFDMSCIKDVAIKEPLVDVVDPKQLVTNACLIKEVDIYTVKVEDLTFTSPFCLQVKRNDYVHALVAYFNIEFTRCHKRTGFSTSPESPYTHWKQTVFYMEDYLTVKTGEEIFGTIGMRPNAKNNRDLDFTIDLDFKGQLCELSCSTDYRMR

inhibition, active:
CSc1ccc(C=Nn2c(-c3ccc(F)cc3)n[nH]c2=S)cc1 21.3%, C=CC1=C(C(=O)O)N2C(=O)[C@@H](NC(=O)/C(=N\OCC(=O)O)c3csc(N)n3)[C@H]2SC1 23.7%, Cc1ccnc(-n2sc3ccccc3c2=O)n1 90.7%, CCS(=O)(=O)c1cc([N+](=O)[O-])c(Sc2ccccc2N)s1 66.1%, CCOC(=O)N1C(=O)C[C@](Sc2ccc(C)cc2)(C(=O)OC)[C@H]1c1ccccc1 53.6%, Nc1c(C(=O)c2cccs2)sc2nsc(SCCN3CCCCC3)c12 25.1%, Cc1cc(C)c(S(=O)(=O)NN=C2c3ccccc3[C@H]3Cc4csc[n+]4[C@@H]23)c(C)c1 52.5%, CCOc1cccc(/C=N/N2C(=O)CSC2=S)c1O 63.6%, Cc1sc(NC(=O)c2ccc3ncsc3c2)c(C(N)=O)c1C 33.8%, COc1ncnc2c1N=C1CC(C)(C)CC(N)=C1S2 33.2%, O=C(c1ccc[nH]c1=S)N1CCN(S(=O)(=O)c2ccc(Br)cc2Cl)CC1 31.8%, COc1ccc(NC(=O)CSc2nnc(Cc3ccccc3)c(=O)n2N)cc1 31.4%, COc1cc(C2CC(=O)N3CN(Cc4ccccc4)CSC3=C2C#N)ccc1OCc1ccccc1 (configuration not stated) 38.8%, CCN(CC)S(=O)(=O)c1cccc(-c2n[nH]c(=S)n2/N=C/c2ccc(C(=O)OC)cc2)c1 31.9%, O=C(O)c1ccc(/C=C2\SC(=S)N(NC(=O)c3ccc(Br)cc3)C2=O)cc1 30.2%, CC1(C(=O)NCc2ccc3c(c2)OCO3)CCN1C(=O)Cc1cccc2ccccc12 (configuration not stated) 24.5%, Cc1nnc(SCC2=C(C(=O)O)N3C(=O)C(NC(=O)Cn4nc(C)c(Cl)c4C)C3SC2)s1 (configuration not stated) 34.1%

inhibition, inactive:
Cc1cccc(NC(=O)COC(=O)CCc2ccccc2)c1C -1.61%, CC(=O)c1ccc(Cc2ncc(C(F)(F)F)cc2Cl)s1 1.39%, CC(=O)OC12CCCN(C1)/C(=C/c1ccncc1)C2 (configuration not stated) -0.73%, COc1ccc(Cl)cc1C=CC=NNC(=O)c1ccncc1 -0.1%, Cc1ccccc1NC(=O)C1CCN(c2ncccn2)CC1 8.54%, CC(c1c[nH]c2ccccc12)c1c(-c2ccccc2)n(C)c2ccccc12 (configuration not stated) 8.87%, Cc1ccccc1NC(=O)Cn1nnc(-c2ccccc2F)n1 -2.95%, Nc1nnc(SCC(=O)NCC(=O)Nc2ccc(F)c(F)c2F)s1 0.28%, COc1ccc(-n2c(SCC(=O)Nc3ccc(C)c(Cl)c3)nc3ccccc3c2=O)cc1 0.06%, CCOc1ccc2[nH]c(=O)c(CN(Cc3nnnn3CCc3ccccc3)CC3CCCO3)cc2c1 (configuration not stated) -1.4%, Cc1cc(C(=O)OCC(=O)N2C(C)CCCC2C)c2ccccc2n1 (configuration not stated) 7.6%, COc1ccc(CNS(=O)(=O)c2ccc(NC(=O)N3CCCCC3)cc2)cc1 -0.17%, Cc1ccc(Cn2cc(CN3[C@@H](C)COc4cc(Br)ccc4S3(=O)=O)nn2)cc1 0.27%, O=C(CSc1nnc(-c2cccc(Cl)c2)n1Cc1ccco1)Nc1ccc(OCc2ccccc2)cc1 -2.9%, C=CCN1C(=O)[C@@H](CC(=O)N2CCN(C(=O)OCC)CC2)[C@]2(C(=O)OCC)CCCCC/C=C/12 2.76%, Cc1cccc(CCNC(=O)Cn2ncc3c([nH]c4ccc(C)cc43)c2=O)c1 -0.97%, COc1ccc(CNC(=O)CCC(=O)Nc2nnc(C(C)C)s2)cc1 6.7%, COc1ccc(Cl)cc1NS(=O)(=O)c1cccc(C(=O)NC2CCC(O)CC2)c1 (configuration not stated) -6.68%, CC(NCc1nc2ccccc2n1C)C12CC3CC(CC(C3)C1)C2 (configuration not stated) 5.86%, Cc1cc(NC(=O)CSCC(=O)NC(C)c2ccccc2)no1 (configuration not stated) -1.57%, CC(C)(C)NC(=O)C(c1cccnc1)N(C(=O)c1cnco1)c1ccc(C(C)(C)C)cc1 (configuration not stated) 1.45%, O=C1Nc2ccccc2C1=NN=Cc1ccco1 -4.47%, C[C@@H]1COc2cccc(N3CCCC3)c2S(=O)(=O)N1C 10.8%, CCOC(=O)C(NC(=O)CC(C)C)(Nc1sc2c(c1C(N)=O)CCCC2)C(F)(F)F (configuration not stated) 0.14%, O=C(Cn1cnc2ccccc21)N/N=C/c1ccco1 -1.39%, COc1ccc(N2CCN(CCNS(=O)(=O)c3ccc(Cl)s3)CC2)cc1 -1.47%, CCC[C@H]1C(=O)CC[C@@]23CCCN2C(=O)CCC[C@@H]13 1.57%, O=C(CSc1nc2sc3c(c2c(=O)n1-c1ccccc1)CCCC3)NN=Cc1ccc(OCc2ccccc2)cc1 0.97%, Cc1nc2ccc(C(=O)N3CCN(C(=O)C(C)(C)C)CC3)cc2n1C1CCCC1 -5.06%, CC(=O)Nc1cccc(-c2cc(NC=O)c3ncc(-c4ccc(F)c(Cl)c4)n3c2)c1 2.68%, O=C(CSc1nnc(COc2ccccc2)n1Cc1ccco1)c1ccc2ccccc2c1 4.78%, COCCCNc1nc2c(-c3cccc(C)c3)nnn2c2ccc(Cl)cc12 1.2%, C=CCOC/C=C/C#CCN(CC=C)Cc1ccc(OC)cc1OC -0.66%, COc1ccc(C2Nc3ccccc3C(=O)N2Cc2cccs2)cc1COc1c(C)cccc1C (configuration not stated) -1.12%, Cc1ccc(S(=O)(=O)CCC(=O)OCC(=O)N(C)C2CCS(=O)(=O)C2)cc1 (configuration not stated) 1.31%, O=C(C[C@H]1C[C@H](C(=O)N2CCOCC2)[C@@]2(CCC3CCCC3)c3[nH]c4ccc(Cl)cc4c3CCN2C1=O)NCc1ccco1 -5.92%, CC(CCN1CCC(C(O)(c2ccccc2)c2ccccc2)CC1)Oc1ccc([N+](=O)[O-])cc1Cl (configuration not stated) -5.87%, CCOc1ccc2[nH]c(=S)sc2c1 10.4%, CS(=O)(=O)N(CC(=O)N1CCN(Cc2ccccc2)CC1)c1ccc2c(c1)OCCO2 -1.51%, Cc1nc(N)[nH]c(=O)c1Oc1cccc(C(F)(F)F)c1 -1.54%, CC1=CC(C)(C)Nc2ccc(OC(=O)CN3C(=O)C4CCCCC4C3=O)cc21 (configuration not stated) 0.85%, CCCCn1ccnc1C(=O)c1cccc(S(=O)(=O)N2c3ccccc3CC2C)c1 (configuration not stated) -0.73%, O=C(COC(=O)c1ccc2c(c1)OCCO2)NCc1ccccc1Cl -2.85%, COC(=O)[C@H](C(C)C)N(CCc1cn(Cc2ccccc2)nn1)S(=O)(=O)c1ccc(F)cc1Br 0.27%, CCOC(=O)C1CCN(C(=O)C(C)(C)NC(=O)Nc2ccccc2Cl)CC1 -1.31%, COc1ccc(CCNC2=CC(=O)CC(C)(C)C2)cc1 -4.15%, O=C(Nc1cccc(C(=O)NC2CC2)c1)c1ccc(F)c(S(=O)(=O)N2CCOCC2)c1 1.48%, CCCC[C@H]1C2CC(OC(=O)NCc3ccccc3)C(C2)[C@H]2CCCCN21 (some centres not stated) 1.74%, COC(=O)c1ccc(SCc2ccccc2)nc1 1.13%, O=C(NN1C(=O)C2C3C=CC(O3)C2C1=O)c1ccccc1 (configuration not stated) -3.32%, CCc1cccc(CC)c1N1C(=O)CC(Sc2ccccc2N)C1=O (configuration not stated) -1.17%, CN(C)C(=O)CCc1ccc2c3c([nH]c2c1)[C@]1(CCc2ccccc2)[C@@H](C(=O)N2CCCCC2)C[C@H](CC(=O)NCCC2=CCCCC2)C(=O)N1CC3 -1.05%, O=C(Nc1ccc(N2CCOCC2)c(Cl)c1)c1ccc(S(=O)(=O)N2CCOCC2)cc1 1.99%, CCCNC(=O)C1CC(=O)N(c2ccc(OCc3ccccc3)cc2)C1 (configuration not stated) -0.86%, CCCCNC(=O)C[C@@H]1C(=O)N(CCc2ccc(Cl)cc2)C2=CCCC[C@]21C(=O)OCC -4.44%, O=C(c1c[nH]c2ccccc12)N1CCC(Oc2cccnc2)CC1 -5.2%, O=S1(=O)c2c(NCc3ccco3)cccc2Oc2ccccc2CN1Cc1cn(Cc2cccc(C(F)(F)F)c2)nn1 0.88%, COc1cc(CN2CC(C)CC(C)C2)cc([N+](=O)[O-])c1O (configuration not stated) -0.22%, Clc1ccc(-n2c(COc3ccccc3)nnc2SCc2nc3ccccc3[nH]2)cc1 4.16%, O=C(COC(=O)Cn1[nH]c(=O)c2ccccc2c1=O)Nc1ncc(Cl)cc1Cl -0.63%, Cc1ccc(C(NC(=O)N2CCCC2)C(Cl)(Cl)Cl)cc1F (configuration not stated) -0.94%, COc1ccccc1NC(=O)COC(=O)COc1ccccc1F -0.97%, CC(C)(C)c1ccc(C(=O)Nc2cc(Cl)c(Br)cc2C(=O)O)cc1 -1.7%, CCOC(=O)C1=C(C)NC2=C(C(=O)CC(C)(C)C2)C1c1ccc2c(c1)OCO2 (configuration not stated) -1.8%, Cc1cccc(NC(=O)C[C@H]2CC[C@H]3[C@@H](COc4ccc(NC(=O)Nc5ccccc5)cc4C(=O)N3C)O2)c1 0.26%, CC1(C)NC(=O)N(CC(=O)Nc2ccc(-c3ccccc3)cc2)C1=O -1.42%, COc1ccc(OC)c(C(O)c2nc3ccccc3n2C)c1 (configuration not stated) 5.63%, O=c1[nH]c2c(c(=O)n1-c1ccccc1)CCO2 3.18%, CCCNC(=O)Nc1ccc2c(c1)C(=O)N(C)[C@H]1CC[C@H](CC(=O)NCC3CCCCC3)O[C@@H]1CO2 1.64%, O=C(CN(c1cc(C(F)(F)F)ccc1Cl)S(=O)(=O)c1ccccc1)NCc1cccnc1 0.93%, N#Cc1ccccc1S(=O)(=O)N1CCN(C(=O)c2cc(-c3ccccc3)nn2-c2ccccc2)CC1 -1.25%, O=C(CSCc1ccc([N+](=O)[O-])cc1)NCCSCc1ccccc1 -0.87%, COc1ccc(S(=O)(=O)N(C)C[C@@H]2Oc3ccc(NS(=O)(=O)c4cn(C)cn4)cc3C(=O)N([C@@H](C)CO)C[C@@H]2C)cc1 0.38%, CCOC(=O)[C@]12CCCC=C1N(CCCOC)C(=O)[C@@H]2CC(=O)N1CCOCC1 -11.2%, O=C(Nc1ccc(F)c([N+](=O)[O-])c1)C1CCCO1 (configuration not stated) -0.52%
